# Records with an inconclusive call do not appear. A call without a number means that no potency is given here. Active and inactive are the calls of the source. Calls follow the shape of the dose curve; as a rule, active = well fitted inhibition curve with a large enough effect; inconclusive = small, poorly fitted or top-dose-only effect; inactive = flat fitted curve, though single readings scatter.
# System: MCC-26
# Assay: qHTS assay to identify novel small-molecules to repurpose for Merkel cell carcinoma treatment (AID 1296009); also: nearly all actives have a fitted effect of over 60% in size
# Details: MCC and control cell lines, CellTiter-Glo viability, 72 h; series mostly up to 46 µM
# From the text: MCC is a rare and aggressive neuroendocrine skin cancer with limited treatment options. Approximately 80% of MCCs have the Merkel cell polyomavirus (MCPyV) DNA integrated into the host genome (virus-positive: VP-MCC) and viral oncogenes drive oncogenesis. The remaining MCCs are virus-negative (VN-MCC) and are caused by UV mutagenesis. To identify novel treatments for VP-MCC and/or VN-MCC we screened three VP-MCC cell lines (WAGA, MKL-1, MKL-2), three VN-MCC cell lines (MCC-13, MCC-26, UISO), and four immortalized, non-transformed control cell lines (HaCaT, HEK293T, CRL7250, NIH-3T3) against ~2,400 compounds in the NCGC Pharmaceutical Collection (NPC) and ~1,900 compounds in the Mechanism Interrogation PlatE (MiPE). Using cell viability as a readout (CellTiter-Glo assay) we found both overlapping and distinct drugs that can be repurposed for the treatment of VP-MCC and VN-MCC.
# A high-throughput screen was conducted in 1536-well white flat bottom plates (Corning) on a Kalypsys robotic system. Cell lines WAGA, MKL-1, MKL-2, MCC-13, MCC-26, UISO, HaCaT, HEK293T, CRL7250, and NIH-3T3 were screened against 2 small molecule annotated drug libraries NPC and MIPE in dose response (8 and 11 pt. respectively) measuring cell viability after 72 hours of incubation. […] A 1,536 pintool (Kalypsys) was used to transfer 23 nL of compound in DMSO to the 1,536-well assay plates. After 72 hr incubation at 37 degree celsius, 2.5 uL of CellTiter-Glo (Promega) was dispensed into each well using a BiorapTR. Plates were incubated at room temperature for 10 min, transferred to a ViewLux (PerkinElmer) and the luminescence was recorded using an exposure time of 2 seconds. Relative luminescence units (RLUs) were normalized to in-plate controls (no cells as a positive (cytotoxicity) control, DMSO as negative control) and the normalized data was processed using NCATS in-house software.
# Potency is read from the fitted curve at half-maximal effect.
row,Structure (SMILES),Potency
1,Clc1ccc(C(c2ccc(Cl)cc2)n2cc[n+](CC(OCc3ccc(Cl)cc3Cl)c3ccc(Cl)cc3Cl)c2)cc1 (stereo not given),inactive
2,COc1cc2ncnc(-n3nc(-c4ccccn4)nc3N)c2cc1OC,inactive
3,CC(C)(C(=O)NCC(F)(F)C(F)(F)F)C(=O)N[C@@H]1C(=O)Nc2ccccc2-c2ccccc21,inactive
4,CC1(C)O[C@H]2C[C@@H]3[C@H]4CCC5=CC(=O)C=C[C@]5(C)[C@@]4(F)[C@@H](O)C[C@]3(C)[C@]2(C(=O)CO)O1,inactive
5,CCCCC1C(=O)N(c2ccccc2)N(c2ccccc2)C1=O,inactive
6,COc1ccc(-c2nc(N3CCOCC3)c3sc(CN(C)c4ncc(C(=O)NO)cn4)cc3n2)cn1,52.6 nM (active)
7,COc1cc2c(cc1OC)CN(CCc1ccc(NC(=O)c3cc(OC)c(OC)cc3NC(=O)c3cnc4ccccc4c3)cc1)CC2,inactive
8,CC[C@H]1OC(=O)[C@H](C)[C@@H](O[C@H]2C[C@@](C)(OC)[C@@H](O)[C@H](C)O2)[C@H](C)[C@@H](O[C@@H]2O[C@H](C)C[C@H](N(C)C)[C@@H]2O)[C@](C)(O)C[C@@H](C)CN(C)[C@H](C)[C@@H](O)[C@]1(C)O,inactive
9,COc1ccc2cc(-c3nc(-c4ccc(S(C)=O)cc4)[nH]c3-c3ccncc3)ccc2c1 (stereo not given),inactive
10,NC1CCC(Nc2nc(Nc3ccc(C(=O)N4CCCCC4)cc3)c3ncn(-c4cccc(F)c4)c3n2)CC1 (stereo not given),inactive
11,NC(=O)c1cccc(-c2cc(Nc3ccc(OC(F)(F)F)cc3)ncn2)c1,inactive
12,Cc1ccc(Nc2cc(-c3cccc(N4C(=O)c5ccccc5C4=O)c3)ncn2)cc1NS(C)(=O)=O,inactive
13,CNC1CCC(N(Cc2cccc(-c3ccncc3)c2)C(=O)c2sc3c(F)ccc(F)c3c2Cl)CC1 (stereo not given),inactive
14,O=C(NOCC(O)CO)c1cc(Br)c(F)c(F)c1Nc1ccc(I)cc1F (stereo not given),inactive
15,CCOC1OC(=O)C[C@H]1NC(=O)[C@@H]1CCCN1C(=O)[C@@H](NC(=O)c1ccc(N)c(Cl)c1)C(C)(C)C (stereo not given in full),inactive
16,O=C(O)c1cc(-c2ccccc2)nc2ccccc12,inactive
17,CO[C@H]1C(=O)[C@]2(C)[C@@H](OC)C[C@H]3OC[C@@]3(OC(C)=O)[C@H]2[C@H](OC(=O)c2ccccc2)[C@]2(O)C[C@H](OC(=O)[C@H](O)[C@@H](NC(=O)OC(C)(C)C)c3ccccc3)C(C)=C1C2(C)C,inactive
18,COC(=O)[C@@H]1[C@H]2C[C@H]3c4[nH]c5ccccc5c4CCN3C[C@@H]2CC[C@@H]1O,inactive
19,CCCCCNC(=O)N1CCC(CN(Cc2ccc(Cl)cc2)Cc2ccc([N+](=O)[O-])s2)C1 (stereo not given),inactive
20,O=C(O)c1ccccc1C(=O)Nc1ccc(-c2ccccc2)cc1,inactive

row,Structure (SMILES),Potency
1,COc1cc(Nc2ncc(F)c(Nc3ccc4c(n3)NC(=O)C(C)(C)O4)n2)cc(OC)c1OC,inactive
2,COC[C@@H](c1ccc(C(F)(F)F)cc1)N1CCN(C2(C)CCN(C(=O)c3c(C)ncnc3C)CC2)C[C@H]1C,inactive
3,CC(C)C(=O)Oc1ccc(CO)cc1[C@H](CCN(C(C)C)C(C)C)c1ccccc1,inactive
4,N#CC(=C(N)Sc1ccccc1N)C(C#N)=C(N)Sc1ccccc1N,inactive
5,Cc1nnc(C(C)C)n1C1C[C@H]2CC[C@@H](C1)N2CC[C@H](NC(=O)C1CCC(F)(F)CC1)c1ccccc1 (stereo not given in full),inactive
6,CO[C@H]1C=CC=C(C)C(=O)NC2=CC(=O)C(NCCN(C)C)=C(C[C@@H](C)C[C@H](OC)[C@@H](O)[C@@H](C)C=C(C)[C@@H]1OC(N)=O)C2=O,3720 nM (active)
7,COc1ccc(-c2cc(=O)c3c(O)cc(O)cc3o2)cc1O,inactive
8,Cc1c[nH]c(C=C2C(=O)Nc3ccccc32)c1CCC(=O)O,inactive
9,C[C@H](NC(=O)c1sccc1OCc1ccc(Cl)cc1)c1ccccc1,inactive
10,NC(=O)c1cccc2[nH]c(-c3ccc([C@H]4CCCN4)cc3F)nc12,inactive
11,COc1ncc(-c2ccc3nccc(-c4ccnnc4)c3c2)cc1NS(=O)(=O)c1ccc(F)cc1F,372 nM (active)
12,Cc1c(O)cccc1C(=O)N[C@@H](CSc1ccccc1)[C@H](O)CN1C[C@H]2CCCC[C@@H]2C[C@@H]1C(=O)NC(C)(C)C,inactive
13,COc1ccc2cccc(CCNC(C)=O)c2c1,inactive
14,CC(=O)O[C@]1(C(C)=O)CC[C@H]2[C@@H]3C=C(Cl)C4=CC(=O)[C@@H]5C[C@@H]5[C@]4(C)[C@H]3CC[C@@]21C,inactive
15,CCC(=O)O[C@]1(C(=O)CO)CC[C@H]2[C@@H]3CCC4=CC(=O)CC[C@]4(C)[C@@H]3CC[C@@]21C,inactive
16,O=c1ccn([C@@H]2O[C@H](CO)[C@H](O)[C@H]2O)c(=O)[nH]1,inactive
17,O=C(O)CCC1CCC(c2cc(F)ccc2F)(S(=O)(=O)c2ccc(Cl)cc2)CC1 (stereo not given),inactive
18,CS(=O)c1ccc(-c2nc(-c3ccc(F)cc3)c(-c3ccncc3)[nH]2)cc1 (stereo not given),inactive
19,CC=CCC(C)C(O)C1C(=O)NC(CC)C(=O)N(C)CC(=O)N(C)C(CC(C)C)C(=O)NC(C(C)C)C(=O)N(C)C(CC(C)C)C(=O)NC(C)C(=O)NC(C)C(=O)N(C)C(CC(C)C)C(=O)N(C)C(CC(C)C)C(=O)N(C)C(C(C)C)C(=O)N1C (stereo not given),inactive
20,CC[C@]1(O)C[C@@H]2CN(CCc3c([nH]c4ccccc34)[C@@](C(=O)OC)(c3cc4c(cc3OC)N(C=O)[C@@H]3C45CCN4CC=C[C@](CC)([C@H]45)[C@@H](OC(C)=O)[C@]3(O)C(=O)OC)C2)C1 (stereo not given in full),inactive

# — PubChem BioAssay (NCATS)
